The values that follow come from PubChem BioAssay.

Activity calls are given as the source filed them.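 The calls were made as follows: active = Her2 level under about 52% in both replicate screens, with viability over 70% of control (limit read from the data); inconclusive = Her2 under the limit in one screen only, or viability under 70%; inactive = Her2 level above the set limit.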

Tested on in the first assay: not listed separately
Nature of the assay: Her2 expression decrease, cell viability multiplex – SKBR3 breast tumor cells, AlphaScreen, ATP viability, primary screen (AID 461).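 As to Her2 level: lower value means less Her2 protein in the cells.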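 As to viability: percent of carrier control wells set as 100% viability.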 Conditions: SKBR3 Her2 protein level, 18-24 h, measured here: SKBR3 viability, ATP luminescence, at 10 µM. (In general: In Alpha technology, singlet oxygen from a donor bead excites a nearby acceptor bead.)
`CC(=O)Nc1ccc(NS(=O)(=O)c2ccc(Cl)c(C(=O)O)c2)cc1`: the viability (in general, a read-out of living cells in per cent, often relative to untreated cells) came to 106%.

For `CCN1CCCC1CNCc1ccc(Cl)cc1Cl` (stereo not drawn), the viability came out at 92.5%.

On to `Cc1sc2ncnc(SCC(=O)N3CCCC3)c2c1C`, for which the viability was determined as 124%.

With `Brc1ccc2[nH]ncc2c1`, the viability was determined as 101%.

Regarding `CCOC(=O)c1cccc(NC(=O)CSc2nc3cccnc3n2C)c1`, the viability is 86.5%.

As to `CCn1c(SCC(=O)N2c3ccccc3CCc3ccccc32)nc2c1c(=O)n(C)c(=O)n2C`, the viability worked out at 87.5%.

`CCN(C(=O)CN1CCN(c2ccccc2OC)CC1)c1c(N)n(Cc2ccccc2)c(=O)[nH]c1=O`: the viability came to 113%.

`O=C(NCc1ccccn1)c1ccc2nc(-c3ccco3)c(-c3ccco3)nc2c1`: the viability was 101%.

Regarding `COCCNC(=O)c1c(N)n(/N=C/c2cccs2)c2nc3ccccc3nc12`, the viability came to 110%.

Turning to `CN(C)Cc1c(O)ccc2oc(Cc3ccccc3)cc12`, the viability turned out to be 90%.

Regarding `COc1cc(/C=N/n2c(C)nnc2C)cc(OC)c1OC`, the viability was found to be 104%.

`Cn1c(=O)c2c(nc(NCc3ccco3)n2C/C=C/c2ccccc2)n(C)c1=O`: the viability stood at 100%.

Take `CCn1c(C(Cc2ccccc2)NC(=O)COC)nc2ccccc21` (stereo not drawn): the viability stood at 102%.

On to `COc1ccccc1OCc1ccc(C(=O)Nc2ccncc2)o1`, for which the viability was 79.5%.

On to `COc1ccc(OC)c(-n2nnnc2SCC(=O)NCc2ccc3c(c2)OCO3)c1`, for which the viability came out at 98.5%.

`O=C(CSc1nnc(-c2cnccn2)n1Cc1ccco1)c1ccc(Cl)cc1`: the viability stood at 90%.

As to `Cc1cc(=O)oc(C)c1C(=O)O`, the viability was 102%.

Regarding `COc1cccc(CN=CC2=C(O)CC(C)(C)CC2=O)c1OC`, the viability turned out to be 106%.

Regarding `O=C(CCNC(=O)Cn1ccc2ccccc2c1=O)NCCN1CCN(c2ccccc2F)CC1`, the viability amounted to 96%.

For the molecule `Cn1cccc1Cc1nnc(SCC(N)=O)n1-c1ccc(F)cc1`, the viability turned out to be 88%.

Consider `N#CC1=C(N)N(c2ccccc2)C(c2ccco2)C1(C#N)C#N` (stereo not drawn), for which the viability worked out at 95.5%.

For the molecule `CCCNC(=O)C1=C(C)C(=O)OC12CCC(C)CC2` (stereo not drawn), the viability came to 94.5%.

As for `CCCS(=O)(=O)C(=C1Nc2ccccc2N1)S(=O)(=O)CCC`, the viability came out at 105%.

As for `O=C(CC(CC(=O)c1ccccc1)C(=O)O)c1ccccc1`, the viability was determined as 89%.

As to `CCS(=O)(=O)N1CCC(C(=O)NC2CCCCC2)CC1`, the viability stood at 113%.

Turning to `COc1ccc(N2C(=O)C3CCCN3C2c2ccc(F)cc2)cc1Cl` (stereo not drawn), the viability came out at 102%.

In the case of `O=C(Nc1nccs1)c1ccc(Cl)c(S(=O)(=O)N2CCCCC2)c1`, the viability amounted to 89%.

On to `CC(=O)N1CCc2cc(S(=O)(=O)CCC(=O)Nc3cccc(F)c3)ccc21`, for which the viability stood at 109%.

For the molecule `Oc1ccc(N2CCN(C(c3cccnc3)c3nnnn3Cc3ccccc3)CC2)cc1` (stereo not drawn), the viability worked out at 85%.

On to `CCOP(=O)(c1ccc(N(C)C)cc1)C(O)c1c(Cl)cccc1Cl` (stereo not drawn), for which the viability was determined as 83%.

For `CCCn1c(SCC(=O)NC(C)(C)C)nnc1C(C)C`, the viability is 110%.

For `CCCCOC(=O)Cn1c(=N)n(CCN2CCOCC2)c2ccccc21`, the viability stood at 77%.

As for `CCOC(=O)c1c(C)n(C)c2ccc(O)c(S(=O)(=O)c3ccccc3)c12`, the viability amounted to 91.5%.

Turning to `CCN1CCN(CCNC(=O)c2cn(C(C)c3ccccc3F)nn2)CC1` (stereo not drawn), the viability came to 122%.

For the molecule `Cc1ccnc(NS(=O)(=O)c2ccc(NC(=O)Cc3cccs3)cc2)n1`, the viability amounted to 94.5%.

On to `c1ccc(CSCc2cn3ccsc3n2)cc1`, for which the viability is 93.5%.

As for `Cc1nnc(N(C)C(=O)c2cccnc2)s1`, the viability stood at 110%.

In the case of `O=C(NC1CCCCC1)C(c1ccco1)N(Cc1cccnc1)C(=O)C1COc2ccccc2O1` (stereo not drawn), the viability came out at 100%.

Take `Cc1cc(Cn2ccnc2)c(C)cc1Cn1ccnc1`: the viability was 82%.

The target of another assay is Receptor tyrosine-protein kinase erbB-2 (Homo sapiens) (UniProt P04626). The description is as above. Particulars: 18-24 h, at 10 µM, stronger effect = lower value.
Chain of Receptor tyrosine-protein kinase erbB-2 (Homo sapiens) (P04626 whole entry, looked up): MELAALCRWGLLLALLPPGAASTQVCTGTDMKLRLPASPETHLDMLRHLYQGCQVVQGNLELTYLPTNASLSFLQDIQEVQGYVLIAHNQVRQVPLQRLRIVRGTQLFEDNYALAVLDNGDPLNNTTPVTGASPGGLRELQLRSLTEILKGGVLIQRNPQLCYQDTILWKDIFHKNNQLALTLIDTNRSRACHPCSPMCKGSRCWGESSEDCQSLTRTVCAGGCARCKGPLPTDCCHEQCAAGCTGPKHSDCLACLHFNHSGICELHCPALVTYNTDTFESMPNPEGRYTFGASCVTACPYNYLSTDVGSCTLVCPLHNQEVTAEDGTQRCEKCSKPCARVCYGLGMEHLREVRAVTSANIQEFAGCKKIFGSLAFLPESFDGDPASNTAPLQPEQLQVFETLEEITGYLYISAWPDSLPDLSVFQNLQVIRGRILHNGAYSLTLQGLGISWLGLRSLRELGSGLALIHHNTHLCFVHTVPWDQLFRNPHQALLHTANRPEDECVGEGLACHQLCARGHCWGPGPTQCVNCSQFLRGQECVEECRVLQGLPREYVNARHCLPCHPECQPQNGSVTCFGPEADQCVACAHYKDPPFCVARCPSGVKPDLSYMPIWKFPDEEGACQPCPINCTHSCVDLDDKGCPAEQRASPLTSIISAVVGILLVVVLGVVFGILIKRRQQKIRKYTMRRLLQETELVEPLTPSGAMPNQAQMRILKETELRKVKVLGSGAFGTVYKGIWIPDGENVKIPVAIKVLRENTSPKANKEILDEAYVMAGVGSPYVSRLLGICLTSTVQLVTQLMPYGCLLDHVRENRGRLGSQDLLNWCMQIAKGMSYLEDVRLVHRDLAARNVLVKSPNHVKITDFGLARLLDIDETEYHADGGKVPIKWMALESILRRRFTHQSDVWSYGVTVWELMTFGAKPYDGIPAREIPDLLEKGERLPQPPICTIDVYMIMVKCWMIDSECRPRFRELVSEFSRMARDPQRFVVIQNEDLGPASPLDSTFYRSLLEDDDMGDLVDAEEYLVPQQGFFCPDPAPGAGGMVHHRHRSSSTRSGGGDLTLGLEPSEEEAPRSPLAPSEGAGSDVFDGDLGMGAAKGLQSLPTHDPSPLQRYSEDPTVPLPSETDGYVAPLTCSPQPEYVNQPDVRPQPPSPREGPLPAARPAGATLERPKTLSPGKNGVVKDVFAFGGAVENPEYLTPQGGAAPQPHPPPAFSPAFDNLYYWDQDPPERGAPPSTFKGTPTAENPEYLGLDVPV
As to `CC(=O)Nc1ccc(NS(=O)(=O)c2ccc(Cl)c(C(=O)O)c2)cc1`, the Her2 level is 108% (inactive).

With `CCN1CCCC1CNCc1ccc(Cl)cc1Cl` (stereo not drawn), the Her2 level is 116% (inactive).

On to `Cc1sc2ncnc(SCC(=O)N3CCCC3)c2c1C`, for which the Her2 level is 95.5% (inactive).

For the molecule `Brc1ccc2[nH]ncc2c1`, the Her2 level was 78% (inactive).

Consider `CCOC(=O)c1cccc(NC(=O)CSc2nc3cccnc3n2C)c1`, for which the Her2 level was 94.5% (inactive).

`CCn1c(SCC(=O)N2c3ccccc3CCc3ccccc32)nc2c1c(=O)n(C)c(=O)n2C`: the Her2 level was 107% (inactive).

Consider `CCN(C(=O)CN1CCN(c2ccccc2OC)CC1)c1c(N)n(Cc2ccccc2)c(=O)[nH]c1=O`, for which the Her2 level is 102% (inactive).

`O=C(NCc1ccccn1)c1ccc2nc(-c3ccco3)c(-c3ccco3)nc2c1`: the Her2 level was 90.5% (inactive).

In the case of `COCCNC(=O)c1c(N)n(/N=C/c2cccs2)c2nc3ccccc3nc12`, the Her2 level is 75.5% (inactive).

As for `CN(C)Cc1c(O)ccc2oc(Cc3ccccc3)cc12`, the Her2 level is 86% (inactive).

On to `COc1cc(/C=N/n2c(C)nnc2C)cc(OC)c1OC`, for which the Her2 level was 95% (inactive).

Regarding `Cn1c(=O)c2c(nc(NCc3ccco3)n2C/C=C/c2ccccc2)n(C)c1=O`, the Her2 level was 84.5% (inactive).

For the molecule `CCn1c(C(Cc2ccccc2)NC(=O)COC)nc2ccccc21` (stereo not drawn), the Her2 level is 92% (inactive).

Consider `COc1ccccc1OCc1ccc(C(=O)Nc2ccncc2)o1`, for which the Her2 level is 92% (inactive).

Regarding `COc1ccc(OC)c(-n2nnnc2SCC(=O)NCc2ccc3c(c2)OCO3)c1`, the Her2 level was 88% (inactive).

In the case of `O=C(CSc1nnc(-c2cnccn2)n1Cc1ccco1)c1ccc(Cl)cc1`, the Her2 level was 81% (inactive).

Take `Cc1cc(=O)oc(C)c1C(=O)O`: the Her2 level was 118% (inactive).

`COc1cccc(CN=CC2=C(O)CC(C)(C)CC2=O)c1OC`: the Her2 level is 114% (inactive).

Turning to `O=C(CCNC(=O)Cn1ccc2ccccc2c1=O)NCCN1CCN(c2ccccc2F)CC1`, the Her2 level is 92% (inactive).

Regarding `Cn1cccc1Cc1nnc(SCC(N)=O)n1-c1ccc(F)cc1`, the Her2 level is 94.5% (inactive).

For the molecule `N#CC1=C(N)N(c2ccccc2)C(c2ccco2)C1(C#N)C#N` (stereo not drawn), the Her2 level is 99.5% (inactive).

`CCCNC(=O)C1=C(C)C(=O)OC12CCC(C)CC2` (stereo not drawn): the Her2 level is 102% (inactive).

Turning to `CCCS(=O)(=O)C(=C1Nc2ccccc2N1)S(=O)(=O)CCC`, the Her2 level was 97.5% (inactive).

Turning to `O=C(CC(CC(=O)c1ccccc1)C(=O)O)c1ccccc1`, the Her2 level was 101% (inactive).

Regarding `CCS(=O)(=O)N1CCC(C(=O)NC2CCCCC2)CC1`, the Her2 level is 99% (inactive).

Consider `COc1ccc(N2C(=O)C3CCCN3C2c2ccc(F)cc2)cc1Cl` (stereo not drawn), for which the Her2 level was 93.5% (inactive).

`O=C(Nc1nccs1)c1ccc(Cl)c(S(=O)(=O)N2CCCCC2)c1`: the Her2 level was 65% (inactive).

For the molecule `CC(=O)N1CCc2cc(S(=O)(=O)CCC(=O)Nc3cccc(F)c3)ccc21`, the Her2 level is 104% (inactive).

On to `Oc1ccc(N2CCN(C(c3cccnc3)c3nnnn3Cc3ccccc3)CC2)cc1` (stereo not drawn), for which the Her2 level is 92% (inactive).

For the molecule `CCOP(=O)(c1ccc(N(C)C)cc1)C(O)c1c(Cl)cccc1Cl` (stereo not drawn), the Her2 level is 87.5% (inactive).

`CCCn1c(SCC(=O)NC(C)(C)C)nnc1C(C)C`: the Her2 level is 79.5% (inactive).

`CCCCOC(=O)Cn1c(=N)n(CCN2CCOCC2)c2ccccc21`: the Her2 level was 102% (inactive).

Consider `CCOC(=O)c1c(C)n(C)c2ccc(O)c(S(=O)(=O)c3ccccc3)c12`, for which the Her2 level was 80.5% (inactive).

`CCN1CCN(CCNC(=O)c2cn(C(C)c3ccccc3F)nn2)CC1` (stereo not drawn): the Her2 level is 98.5% (inactive).

As for `Cc1ccnc(NS(=O)(=O)c2ccc(NC(=O)Cc3cccs3)cc2)n1`, the Her2 level was 111% (inactive).

Turning to `c1ccc(CSCc2cn3ccsc3n2)cc1`, the Her2 level is 95.5% (inactive).

Consider `Cc1nnc(N(C)C(=O)c2cccnc2)s1`, for which the Her2 level is 110% (inactive).

As for `O=C(NC1CCCCC1)C(c1ccco1)N(Cc1cccnc1)C(=O)C1COc2ccccc2O1` (stereo not drawn), the Her2 level is 84.5% (inactive).

For `Cc1cc(Cn2ccnc2)c(C)cc1Cn1ccnc1`, the Her2 level is 91.5% (inactive).
